“And” between values parts separate entries of the source, which are not always exact repeats. Equal values may be shown once. Compounds without any hit were thinned out: in the full panel of roughly 79,000, 15% have a hit. The source holds several records for some structures; these can differ, active in one and inactive in another. The source made the active and inactive calls. No stated cut-off is given here; in the data, active means growth inhibition above about 70%; inactive means the rest.
Assay: NCI Yeast Anticancer Drug Screen. Data for the bub3 strain (AID 167)
Settings: S. cerevisiae bub3 mutant strain, stronger effect = higher value
Experimental: Growth inhibition of yeast strains with defined genetic alterations is measured as a screen for potential anti-cancer activity. Selected strains with alterations in DNA damage repair or cell cycle control were exposed to compounds and growth inhibition was measured relative to vehicle treated controls. The strain used in this assay is bub3

[1] = at 5.0 µM (retest, dose inferred, filed as 0.5)
[2] = at 50.0 µM (retest, dose inferred, filed as 5.0)

Compound | growth inhibition [1] | growth inhibition [2] | growth inhibition (at 50.0 µM)
CCCCCCCCCCCCCCCCBr | -2% (inactive) | -3% (inactive) | 99.5% (active)
O=C1C(=Cc2ccc(O)cc2)N=C(c2ccccc2)N1n1c(-c2ccccc2)nc2ccccc2c1=O | 12% (inactive) | 57% (inactive) | 89.4% (active)
O=C(O)CSCc1ccc(Cl)cc1 | 2% (inactive) | 4% (inactive) | 6.1% (inactive)
Cc1c(N)nc(C(CC(N)=O)NCC(N)C(N)=O)nc1C(=O)NC(C(=O)NC(C)C(O)C(C)C(=O)NC(C(=O)NCCc1nc(-c2nc(C(=O)NCCCNCCCCN)cs2)cs1)C(C)O)C(OC1OC(CO)C(O)C(O)C1OC1OC(CO)C(O)C(OC(N)=O)C1O)c1cnc[nH]1 (configuration not stated) | 76% (active) | 98% (active) | 99% (active) and 87.9% (active)
O=C1c2ccccc2-n2c1nc1ccccc1c2=O | 32% (inactive) | 57% (inactive) | 53.1% (inactive)
CN(C)c1nc(N)c(C#N)c(C#N)c1C#N | 9% (inactive) | 79% (active) | 88.5% (active)
O=C1NS(=O)(=O)c2ccccc21 | -29% (inactive) | -122% (inactive) | 30.9% (inactive) and 50.3% (inactive)
OC1(C2C=CC=C2)c2ccccc2C=Cc2ccccc21 | -14% (inactive) | -85% (inactive) | 69.5% (inactive)
COc1ccc(CC(=O)c2ccc(O)cc2O)cc1 | -6% (inactive) | 71% (active) | 77.1% (active)
O=C(Nc1cc(-c2ccccc2)[nH]n1)c1ccccc1F | 42% (inactive) | 55% (inactive) | 89.3% (active)
CN1CCCc2cc(/C=C\c3ccnc4ccccc34)ccc21 | -7% (inactive) | 94% (active) | 96.8% (active)
CCOC(=O)c1c[nH]c2cc(C(F)(F)F)ccc2c1=O | 22% (inactive) | 2% (inactive) | 69.9% (inactive)
CCCCCCCCCCCCSC(=NC)NC | 91% (active) and 46% (inactive) | 100% (active) | 99.5% (active) and 99% (active)
CCCCCCC(C)CC(CCCCCC)NCCOC(=O)c1ccc([N+](=O)[O-])cc1 (configuration not stated) | 19% (inactive) and 6% (inactive) | 99% (active) and 98% (active) | 98.7% (active) and 99.3% (active)
